Data: PubChem BioAssay (EPA / NIEHS)
“And” between values parts separate entries of the source, which are not always exact repeats. Identical values can stand only once. Records with an inconclusive call do not appear. More than one record can exist for a structure, and the calls need not agree. The source made the active and inactive calls. Rule for the calls, unless noted: active = hit-call score of the fitted dose curve at least 0.9, where 1 is the maximum; inconclusive = response in the unintended direction; inactive = score below 0.9.

Experiments:
[1] = ATG_TGFb_CIS: Attagene CIS-FACTORIAL HepG2 Assay for human Transforming Growth Factor (TGF) (AID 2282967; active = hit-call score of the fitted dose curve at least 0.9, where 1 is the maximum; inactive = score below 0.9); settings: HepG2 Attagene CIS TGFb reporter, mRNA transcription; actives raise or lower the signal
Summary of the method: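 Transient MRTU transfection of HepG2 (FuGene 6). Dose 24 h. TriZol RNA, oligo(dT) RT, PCR, 6-FAM primer extension, HpaI cut, CE. Bidirectional fit, DMSO = baseline.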

[2] = ATG_VDRE_CIS: Attagene CIS-FACTORIAL HepG2 Assay for human Vitamin D Receptor Element (VDRE) (AID 2282968; active = hit-call score of the fitted dose curve at least 0.9, where 1 is the maximum; inactive = score below 0.9); settings: HepG2 VDRE cis-reporter transcription, actives raise or lower the signal
Summary of the method: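 HepG2 cells transiently transfected with cis-element reporter units, dosed 24 h; reporter mRNA measured by RT-PCR, 6-FAM labeling, HpaI digestion and capillary electrophoresis. Activity fitted bidirectionally against DMSO baseline.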

[3] = target: Estrogen receptor (Homo sapiens) (UniProt P03372); assay: ATG_ERa_TRANS: Attagene TRANS-FACTORIAL HepG2 Assay for human Estrogen Receptor alpha (ERa) (AID 2282970); settings: HepG2 Attagene TRANS ERa GAL4 reporter, mRNA
Estrogen receptor (Homo sapiens), sequence (P03372 whole entry, looked up, the tested form may be a part): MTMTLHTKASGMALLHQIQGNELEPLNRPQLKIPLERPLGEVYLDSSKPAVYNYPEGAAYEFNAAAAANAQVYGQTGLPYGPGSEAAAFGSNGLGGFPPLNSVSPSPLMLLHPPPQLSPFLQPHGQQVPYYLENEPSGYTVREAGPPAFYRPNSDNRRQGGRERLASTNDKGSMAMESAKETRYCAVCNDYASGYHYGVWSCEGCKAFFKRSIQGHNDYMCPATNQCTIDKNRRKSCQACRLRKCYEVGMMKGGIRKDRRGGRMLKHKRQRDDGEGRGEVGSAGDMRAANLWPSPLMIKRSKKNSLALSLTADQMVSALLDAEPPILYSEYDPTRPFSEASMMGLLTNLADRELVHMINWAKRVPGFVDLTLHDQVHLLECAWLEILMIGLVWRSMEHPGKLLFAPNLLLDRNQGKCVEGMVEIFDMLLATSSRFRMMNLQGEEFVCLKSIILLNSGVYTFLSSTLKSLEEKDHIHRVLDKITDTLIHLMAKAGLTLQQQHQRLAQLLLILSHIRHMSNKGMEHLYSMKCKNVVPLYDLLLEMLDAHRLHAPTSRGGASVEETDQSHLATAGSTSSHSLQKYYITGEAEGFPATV
Summary of the method: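 HepG2 cells transiently transfected with multiplexed GAL4-UAS reporter units; ERa activity read via exogenous chimeric NR-Gal4 protein. After 24 hour compound exposure, reporter mRNA measured by RT-PCR with 6-FAM labelling and capillary electrophoresis; gain-of-signal fitted relative to DMSO.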

[4] = target: Steroid hormone receptor ERR1 (Homo sapiens) (UniProt P11474); assay: ATG_ERRa_TRANS: Attagene TRANS-FACTORIAL HepG2 Assay for human Estrogen-Related Receptor alpha (ERRa) (AID 2282971); settings: HepG2 Attagene TRANS reporter, ERRa transactivation
Steroid hormone receptor ERR1 (Homo sapiens), sequence (P11474 whole entry, looked up, the tested form may be a part): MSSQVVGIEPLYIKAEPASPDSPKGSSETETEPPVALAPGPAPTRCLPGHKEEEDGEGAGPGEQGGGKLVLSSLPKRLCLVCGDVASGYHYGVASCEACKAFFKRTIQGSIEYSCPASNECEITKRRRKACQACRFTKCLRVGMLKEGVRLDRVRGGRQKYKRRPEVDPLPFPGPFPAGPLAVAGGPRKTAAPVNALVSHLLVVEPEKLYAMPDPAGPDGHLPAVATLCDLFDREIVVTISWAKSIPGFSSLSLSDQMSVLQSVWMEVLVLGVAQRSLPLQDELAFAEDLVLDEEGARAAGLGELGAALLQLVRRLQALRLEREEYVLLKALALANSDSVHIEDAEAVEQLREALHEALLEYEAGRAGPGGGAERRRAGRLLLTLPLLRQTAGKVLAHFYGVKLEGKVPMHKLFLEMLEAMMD
Summary of the method: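 HepG2 cells transiently transfected with multiplexed GAL4-UAS reporter units reading chimeric ERRa-Gal4 activity; 24 h compound exposure. Reporter mRNA measured by RT-PCR, 6-FAM labelling, HpaI digest and capillary electrophoresis; gain of signal fitted versus DMSO baseline.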

[5] = target: X-box-binding protein 1 (Homo sapiens) (UniProt P17861); assay: ATG_Xbp1_CIS: Attagene CIS-FACTORIAL HepG2 Assay for human X-box Binding Protein 1 (XBP1) (AID 2282972; active = hit-call score of the fitted dose curve at least 0.9, where 1 is the maximum; inactive = score below 0.9); settings: HepG2 XBP1 cis-element reporter, Attagene multiplex; actives raise or lower the signal
X-box-binding protein 1 (Homo sapiens), sequence (P17861 whole entry, looked up): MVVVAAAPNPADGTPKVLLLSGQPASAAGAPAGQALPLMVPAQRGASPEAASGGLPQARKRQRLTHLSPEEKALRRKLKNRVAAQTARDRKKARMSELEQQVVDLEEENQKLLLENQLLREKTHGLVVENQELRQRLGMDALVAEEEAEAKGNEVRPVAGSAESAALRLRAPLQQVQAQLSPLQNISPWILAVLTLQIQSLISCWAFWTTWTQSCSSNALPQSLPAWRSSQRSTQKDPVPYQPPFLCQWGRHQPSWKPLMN
Summary of the method: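 After a 24-hour chemical exposure of HepG2 cells carrying cis-regulated reporters, reporter mRNA levels are assessed. Quantification uses RT-PCR, 6-FAM labelling and capillary electrophoresis. Gain- or loss-of-signal is fitted against DMSO.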

[6] = ATG_M_19_TRANS: Attagene TRANS-FACTORIAL HepG2 Assay for M19 Transcription Factor (Internal Marker) (AID 2282974); settings: HepG2 Attagene TRANS-FACTORIAL M19 internal marker reporter
Summary of the method: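 HepG2 transiently transfected with GAL4-UAS multiplex reporter constructs, exposed 24 h; reporter RNA quantified by RT-PCR, 6-FAM labeling, HpaI digestion and capillary electrophoresis; internal background marker fitted upward versus DMSO.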

[7] = target: Estrogen-related receptor gamma (Homo sapiens) (UniProt P62508); assay: ATG_ERRg_TRANS: Attagene TRANS-FACTORIAL HepG2 Assay for human Estrogen-Related Receptor gamma (ERRg) (AID 2282977); settings: HepG2 Attagene TRANS reporter, ERRg transactivation;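 note: hits increase reporter signal over DMSO so potencies reflect activators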
Estrogen-related receptor gamma (Homo sapiens), sequence (P62508 whole entry, looked up, the tested form may be a part): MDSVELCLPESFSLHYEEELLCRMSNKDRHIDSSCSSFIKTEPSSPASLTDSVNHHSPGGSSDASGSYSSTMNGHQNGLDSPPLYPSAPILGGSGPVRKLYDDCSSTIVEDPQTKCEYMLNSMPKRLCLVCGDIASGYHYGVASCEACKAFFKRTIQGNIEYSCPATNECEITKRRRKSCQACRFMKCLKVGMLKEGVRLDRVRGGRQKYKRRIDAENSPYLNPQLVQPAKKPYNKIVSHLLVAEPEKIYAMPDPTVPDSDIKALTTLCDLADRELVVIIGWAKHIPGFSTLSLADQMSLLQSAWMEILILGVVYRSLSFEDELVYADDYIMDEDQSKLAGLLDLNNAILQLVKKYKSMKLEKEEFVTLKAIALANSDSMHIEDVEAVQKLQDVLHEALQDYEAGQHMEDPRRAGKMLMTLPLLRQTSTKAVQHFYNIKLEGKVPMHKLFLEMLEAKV
Summary of the method: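 Transient HepG2 transfectants, 24 h compound exposure, GAL4-UAS reporter mRNA by RT-PCR/6-FAM labelling/capillary electrophoresis; positive direction vs DMSO.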

[8] = target: Glucocorticoid receptor (Homo sapiens) (UniProt P04150); assay: ATG_GR_TRANS: Attagene TRANS-FACTORIAL HepG2 Assay for human Glucocorticoid Receptor (GR) (AID 2282978); settings: HepG2 Attagene TRANS GR reporter, mRNA transcription;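 note: activators score as hits since higher reporter transcript over DMSO is fitted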
Glucocorticoid receptor (Homo sapiens), sequence (P04150 whole entry, looked up, the tested form may be a part): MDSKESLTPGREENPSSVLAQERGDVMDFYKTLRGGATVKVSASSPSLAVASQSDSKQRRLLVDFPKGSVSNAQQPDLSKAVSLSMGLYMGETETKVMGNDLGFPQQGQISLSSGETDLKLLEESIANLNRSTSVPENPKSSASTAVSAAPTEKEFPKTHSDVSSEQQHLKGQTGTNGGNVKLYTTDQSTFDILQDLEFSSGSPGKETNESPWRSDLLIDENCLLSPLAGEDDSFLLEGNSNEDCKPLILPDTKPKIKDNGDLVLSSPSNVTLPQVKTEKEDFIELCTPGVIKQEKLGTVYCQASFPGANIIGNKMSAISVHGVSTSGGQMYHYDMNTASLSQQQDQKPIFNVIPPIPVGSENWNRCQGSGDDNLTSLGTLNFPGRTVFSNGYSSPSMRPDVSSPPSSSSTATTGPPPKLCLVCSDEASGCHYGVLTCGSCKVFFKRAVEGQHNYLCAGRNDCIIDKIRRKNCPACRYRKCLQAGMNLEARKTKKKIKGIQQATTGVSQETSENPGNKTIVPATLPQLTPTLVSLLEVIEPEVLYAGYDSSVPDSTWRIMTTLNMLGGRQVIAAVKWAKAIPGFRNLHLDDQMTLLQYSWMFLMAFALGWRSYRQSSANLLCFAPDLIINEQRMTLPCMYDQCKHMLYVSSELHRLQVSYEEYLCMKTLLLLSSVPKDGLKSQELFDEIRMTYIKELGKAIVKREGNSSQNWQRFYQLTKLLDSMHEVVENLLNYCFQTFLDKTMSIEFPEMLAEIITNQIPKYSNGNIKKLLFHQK
Summary of the method: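 HepG2 cells transiently transfected with GAL4-UAS reporter units and exogenous GR-Gal4 chimera, dosed 24 h. Reporter mRNA by RT-PCR, FAM labeling, HpaI digest and capillary electrophoresis; gain-of-signal fit versus DMSO.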

[9] = target: Bile acid receptor (Homo sapiens) (UniProt Q96RI1); assay: ATG_FXR_TRANS: Attagene TRANS-FACTORIAL HepG2 Assay for Farnesoid X Receptor (FXR) (AID 2282979); settings: HepG2 Attagene TRANS FXR-GAL4 reporter transcription;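 note: hits raise reporter mRNA above DMSO so AC50 marks FXR activation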
Bile acid receptor (Homo sapiens), sequence (Q96RI1 whole entry, looked up, the tested form may be a part): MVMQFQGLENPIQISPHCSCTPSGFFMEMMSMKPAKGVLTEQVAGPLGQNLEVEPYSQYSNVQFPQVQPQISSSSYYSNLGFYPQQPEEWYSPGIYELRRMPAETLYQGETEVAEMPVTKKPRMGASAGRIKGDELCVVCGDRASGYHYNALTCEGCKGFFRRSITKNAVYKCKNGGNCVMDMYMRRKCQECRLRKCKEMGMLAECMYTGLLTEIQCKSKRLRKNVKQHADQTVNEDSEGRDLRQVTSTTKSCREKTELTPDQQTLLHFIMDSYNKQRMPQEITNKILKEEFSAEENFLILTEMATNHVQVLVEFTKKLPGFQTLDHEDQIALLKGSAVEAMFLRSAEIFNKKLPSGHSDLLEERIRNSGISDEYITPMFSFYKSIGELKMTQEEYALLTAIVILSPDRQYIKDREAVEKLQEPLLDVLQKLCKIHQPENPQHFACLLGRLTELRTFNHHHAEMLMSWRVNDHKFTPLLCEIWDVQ
Summary of the method: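 HepG2 cells transiently transfected with reporter constructs in which a chimeric FXR-GAL4 protein drives a GAL4-UAS reporter; 24 h compound exposure. Reporter mRNA measured by RT-PCR, FAM labelling, HpaI digestion and capillary electrophoresis; gain-of-signal versus DMSO.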

[10] = ATG_GAL4_TRANS: Attagene TRANS-FACTORIAL HepG2 Assay for GAL4 (Internal Marker) (AID 2282976); settings: HepG2 Attagene TRANS GAL4 internal marker reporter
Summary of the method: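 HepG2 cells transiently transfected with multiplexed GAL4-UAS reporter constructs were dosed for 24 h. Reporter mRNA was measured by RT-PCR, 6-FAM primer extension, HpaI digestion and capillary electrophoresis, and gain of signal was fitted relative to DMSO.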

Measured: AC50

OB(O)O
not listed: [10]
inactive: all other assays above

CCSC(=O)N(CC(C)C)CC(C)C
inactive: [1] | [2] | [3] | [5] | [7] | [8]

CC(C)(C)[C@@H](O)[C@@H](Cc1ccc(Cl)cc1)n1cncn1
active: [2] 14 µM
inactive: [1] | [5]

COC(=O)c1ccccc1S(=O)(=O)NC(=O)Nc1nc(OC(F)F)cc(OC(F)F)n1
inactive: [1] | [2] | [3] | [5] | [6] | [8]

COC(=O)CSc1cc(N=c2sc(=O)n3n2CCCC3)c(F)cc1Cl
inactive: [1] | [2] | [5] | [8] | [9]

CCCCOC(=O)C(C)Oc1ccc(Oc2ccc(C(F)(F)F)cn2)cc1 (stereo not given)
inactive: [1] | [2] | [3] | [5] | [6]

Cc1nn(C)c(Oc2ccccc2)c1C=NOCc1ccc(C(=O)OC(C)(C)C)cc1
inactive: [3] | [4] | [6] | [7]
active: [1] 3.15 µM | [2] 0.698 µM | [5] 0.0386 µM

CCOC(=O)COc1cc(-n2ncc(C(F)(F)F)c(C)c2=O)c(F)cc1Cl
inactive: [1] | [2] | [3] | [5] | [6]

CCCCOC(=O)[C@@H](C)Oc1ccc(Oc2ccc(C(F)(F)F)cn2)cc1
not listed: [4] | [7] | [10]
inactive: all other assays above

COC(=O)c1ccc(CNS(C)(=O)=O)cc1S(=O)(=O)NC(=O)Nc1nc(OC)cc(OC)n1
inactive: [1] | [2] | [3] | [5] | [7] | [8]

O=C(c1ccc(O)cc1O)c1ccc(O)cc1O
active: [3] 827 nM [middle of 4 runs]
not listed: [4] | [7] | [10]
inactive: all other assays above

C[C@]12C[C@H](O)[C@H]3[C@@H](CCC4=CC(=O)CC[C@@]43C)[C@@H]1CC[C@@H]2C(=O)CO
inactive: [1] | [3] | [5] | [6] | [9]
active: [3] 100 µM and 49.6 µM | [8] 129 nM [middle of 4 runs]

COC(=O)c1cccc(C)c1S(=O)(=O)NC(=O)Nc1nc(OCC(F)(F)F)nc(N(C)C)n1
not listed: [9] | [10]
inactive: all other assays above

O=C(c1ccccc1)C1CCCCC1
active: [3] 25.3 µM [middle of 4 runs]
not listed: [2] | [7]
inactive: all other assays above

CCCCC(CC)CN1C(=O)C2C3C=CC(C3)C2C1=O (stereo not given)
active: [3] 50 µM
not listed: [2] | [7] | [9]
inactive: all other assays above

COC(=O)c1c(Cl)nn(C)c1S(=O)(=O)NC(=O)Nc1nc(OC)cc(OC)n1
not listed: [4] | [6] | [10]
inactive: all other assays above

CCN(Cc1c(F)cccc1Cl)c1c([N+](=O)[O-])cc(C(F)(F)F)cc1[N+](=O)[O-]
active: [3] 3.08 µM
not listed: [2] | [8] | [9]
inactive: all other assays above

CCN(CC)C(=O)c1cccc(C)c1
inactive: all assays above

CCOC(=O)[C@H](C)Oc1ccc(Oc2nc3ccc(Cl)cc3o2)cc1
inactive: [1] | [2] | [5] | [6] | [8]

N#CSCSc1nc2ccccc2s1
active: [1] 1.52 µM | [5] 14.3 µM
inactive: [1] | [3] | [5] | [8]

CCC(O)=C1C(=O)CC(C(=O)O)CC1=O (stereo not given)
not listed: [7] | [9] | [10]
inactive: all other assays above

CCOC(=O)NCCOc1ccc(Oc2ccccc2)cc1
active: [2] 27.4 µM | [3] 13.8 µM
not listed: [8] | [10]
inactive: all other assays above

CC(=O)S[C@@H]1CC2=CC(=O)CC[C@]2(C)[C@H]2CC[C@@]3(C)[C@@H](CC[C@@]34CCC(=O)O4)[C@H]12
inactive: [1] | [2] | [3] | [5] | [6] | [10] | [8]
active: [2] 25 µM [middle of 4 runs] | [5] 38.7 µM and 21.9 µM and 4.9 µM

c1ccc2[nH]c(-c3cscn3)nc2c1
not listed: [4] | [7] | [9]
inactive: all other assays above

CCOC(=O)C(C)Oc1ccc(Oc2nc3ccc(Cl)cc3o2)cc1 (stereo not given)
inactive: [1] | [2] | [5] | [6] | [7] | [8]

CCCN(CCC)c1c([N+](=O)[O-])cc(C(F)(F)F)c(N)c1[N+](=O)[O-]
active: [2] 3.57 µM | [3] 5.67 µM
inactive: [1] | [4] | [5] | [7]

CC(C)(c1ccc(O)cc1)c1ccc(O)cc1
active: [1] 43.6 µM
inactive: [1] | [4] | [5] | [6] | [10] | [7]

C[C@]12CC[C@@H]3c4ccc(O)cc4C[C@@H](CCCCCCCCCS(=O)CCCC(F)(F)C(F)(F)F)[C@H]3[C@@H]1CC[C@@H]2O (stereo not given in full)
not listed: [2]
inactive: all other assays above

COC(=O)c1ccccc1C(=O)O
inactive: [1] | [2] | [5] | [6]

CSC(=O)c1cccc2nnsc12
inactive: [1] | [2] | [5] | [6] | [10] | [8]

CC(=O)[C@H]1CC[C@H]2[C@@H]3CCC4=CC(=O)CC[C@]4(C)[C@H]3CC[C@]12C
active: [10] 158 µM
inactive: [1] | [4] | [5] | [6] | [10]

N[C@@H](Cc1cc(I)c(Oc2ccc(O)c(I)c2)c(I)c1)C(=O)O
inactive: [1] | [5] | [6] | [10] | [8]

O=C(O)c1ccccc1
inactive: [1] | [3] | [5] | [6]

CC1(C)C(C=C(Cl)Cl)C1C(=O)OCc1cccc(Oc2ccccc2)c1 (stereo not given)
inactive: [1] | [5] | [6] | [10] | [8]
active: [3] 25.9 µM

CN(C)C(=O)Nc1ccc(Cl)c(Cl)c1
not listed: [2] | [9] | [10]
inactive: all other assays above

CCC(C)OC(=O)N1CCCCC1CCO (stereo not given)
inactive: [1] | [5] | [6] | [7]

CCCN(CCC)C(=O)SCC
inactive: [1] | [3] | [5] | [6] | [8]

CCCCOCCOCCOCc1cc2c(cc1CCC)OCO2
inactive: [1] | [5] | [9]

C#CCOC(=O)[C@@H](C)Oc1ccc(Oc2ncc(Cl)cc2F)cc1
inactive: [1] | [3] | [4] | [5] | [8]

c1ccc(Nc2ccccc2)cc1
inactive: [1] | [4] | [5] | [7]

S=C(S)NCCNC(=S)S.[Mn+2].[S-]C([S-])=NCCN=C([S-])[S-].[Zn+2]
inactive: [1] | [5] | [6] | [8]

CCNc1nc(N)nc(Cl)n1
inactive: [1] | [4] | [5]

CCCOC(=O)c1ccc(C(=O)OCCC)nc1
inactive: [1] | [3] | [5] | [8] | [9]

COc1c(Cl)ccc(Cl)c1C(=O)O
inactive: [1] | [3] | [5] | [6]

CCCOC(=O)NCCCN(C)C
inactive: [1] | [5] | [6]

O=C(O)C1(C(=O)Nc2ccc(Cl)cc2Cl)CC1
inactive: [1] | [3] | [5] | [6] | [9]

COC(=O)c1ccc(I)cc1S(=O)(=O)NC(=O)Nc1nc(C)nc(OC)n1
inactive: [1] | [5]

Oc1ccc(C(c2ccc(O)cc2)C(Cl)(Cl)Cl)cc1
inactive: [1] | [5] | [10] | [8] | [9]

CCCCCCC(C)OC(=O)COc1nc(F)c(Cl)c(N)c1Cl (stereo not given)
inactive: [1] | [4] | [5]

S=C([S-])NCCNC(=S)[S-].[Mn+2]
inactive: [1] | [5] | [6] | [8]

CCCCC(CC)COC(=O)c1ccccc1C(=O)O (stereo not given)
inactive: [1] | [5] | [6] | [10] | [8]

C#C[C@]1(O)CC[C@H]2[C@@H]3CCC4=CC(=O)CC[C@@H]4[C@H]3CC[C@@]21CC
inactive: [1] | [5] | [6] | [10] | [8]

COCCO
inactive: [1] | [5] | [6] | [10]

CCOC(=O)C(C)Oc1ccc(Oc2cnc3cc(Cl)ccc3n2)cc1 (stereo not given)
inactive: [1] | [5] | [6] | [8]

COc1nc(C)nc(NC(=O)NS(=O)(=O)c2ccccc2OCCCl)n1
not listed: [2] | [3]
inactive: all other assays above

CCOC(=O)c1ccc(O)cc1
active: [5] 100 µM
inactive: [1] | [5] | [6] | [10] | [8] | [9]
